Artemis endo inh = Artemis (human) endonuclease inhibition; Q96SD1; recombinant Artemis, quenched FAM hairpin cleavage fluorescence; inhibition, % at 10 µM; 30,000 compounds, 0.78% hits;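 active = at 10 µM dose, at least 30% inhibition, measured as corrected fluorescence normalized to stimulator and neutral control wells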
Starred values were filed as active, the others as inactive. The sample as a whole holds a higher share of hits than the screen did.

SMILES	Artemis endo inh
Oc1ccc2ccccc2c1/C=N/c1nc2c(s1)CCCC2	63*
Nc1ccc2oc(=O)c3ccccc3c2c1	3
O=c1[nH]c2cc3c(cc2cc1CN(Cc1ccccc1)Cc1nnnn1Cc1ccco1)OCCO3	27
CSc1nnc2c3cc(C)ccc3n(Cc3ccccc3)c2n1	37*
CCOc1ccc(NS(=O)(=O)c2ccc3[nH]cc(C(=O)N(CC)CC)c(=O)c3c2)cc1	-1
CCN(CC)c1ccc(C=Nc2ccc(C#N)cc2)c(O)c1	2
CN(Cc1ccc(-n2cccn2)cc1)C(=O)c1cnn2c1NC(c1ccco1)CC2C(F)(F)F (stereo unspecified)	-1
COc1ccc(O)c(/C=N/Nc2nc(Nc3ccccc3)nc(-n3nc(C)cc3C)n2)c1	102*
O=c1c2ccccc2n(Cc2cccc(F)c2)c(=O)n1C1CCCC1	3
O=C(/C=C/c1ccccc1)c1cc(Br)ccc(=O)c1O	36*
CCOc1ccc(OCC)c(NC(=O)C2CCCN(S(=O)(=O)c3cccs3)C2)c1 (stereo unspecified)	-2
COCCNC(=O)c1c(N)n(CCC2=CCCCC2)c2nc3ccccc3nc12	11
Cc1cc(NS(=O)(=O)c2ccc(NC(NC(=O)C(C(F)(F)F)C(F)(F)F)(C(F)(F)F)C(F)(F)F)cc2)no1	-3
CC(=O)Nc1cccc(Oc2cc(C#N)c(C#N)cc2N2CCCCCC2)c1	8
O=C(O)CCN1C(=O)/C(=C/c2ccc(-c3nc4ccccc4s3)o2)SC1=S	18
COc1ccc2nc(NC(=O)C3CCN(S(=O)(=O)c4cnc[nH]4)CC3)sc2c1	4
CC(C)(C)c1[nH]nc2c1C(Cc1ccccc1)C(C#N)=C(N)O2 (stereo unspecified)	-2
C=CCOC(=O)C(C#N)c1nc2ccccc2nc1N1CCN(Cc2ccccc2)CC1 (stereo unspecified)	9
N=c1c(C(=O)NCc2ccc(F)cc2)cc2c(=O)n3ccccc3nc2n1Cc1ccco1	29
